According to PubChem BioAssay AID778 (Sanford-Burnham Center for Chemical Genomics, 2007):
Hit rate of the full screen: of about 96,000 compounds, about 20,000 (21%) were called active.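 How the source made its calls: active means CYP2C19 inhibition above a set limit at 5 µM in the primary screen (cut at about 50% in these data); inactive means the rest.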 Only a sample is shown. Non-standard residues stand in square brackets, D forms with d. Residues, ends and D or L forms follow the SMILES beside them. ξ: configuration not given here. ξV = CC(C)C(N)C(=O)O

Target: Cytochrome P450 2C19 (Homo sapiens) (UniProt P33261)
Assay: blockers of cytochrome P450 2C19 activity – biochemical, luminescence, ADME assay, primary screen (AID 778);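 further: plate controls were negative control wells for no effect and 2.5 mM tranylcypromine positive control for full effect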
Conditions: CYP2C19 Supersomes, luciferin-H EGE luminescence, 30 min; at 5 µM; stronger effect = higher value

Sequence of Cytochrome P450 2C19 (Homo sapiens) (P33261 whole entry, looked up): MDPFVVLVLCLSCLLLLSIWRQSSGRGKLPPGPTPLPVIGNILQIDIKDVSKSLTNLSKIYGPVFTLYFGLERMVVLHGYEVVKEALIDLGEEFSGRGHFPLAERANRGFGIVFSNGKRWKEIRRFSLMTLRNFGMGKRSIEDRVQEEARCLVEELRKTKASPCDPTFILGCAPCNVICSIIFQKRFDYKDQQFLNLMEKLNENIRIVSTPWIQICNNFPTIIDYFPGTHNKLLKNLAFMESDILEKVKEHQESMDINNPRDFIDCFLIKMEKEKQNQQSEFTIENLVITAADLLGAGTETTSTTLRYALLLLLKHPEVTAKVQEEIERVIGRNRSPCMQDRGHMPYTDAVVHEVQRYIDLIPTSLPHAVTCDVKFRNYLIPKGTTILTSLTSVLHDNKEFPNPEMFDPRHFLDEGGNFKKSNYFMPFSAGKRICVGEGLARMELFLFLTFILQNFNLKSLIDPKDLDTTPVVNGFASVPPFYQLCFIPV

inhibition, active:
CC(c1ccccc1)n1c(NCCCn2ccnc2)nc2c1c(=O)[nH]c(=O)n2C (configuration not stated) 55.9%
NC(=S)c1ccc(C(N)=S)o1 60.2%
Cc1ccc2c(c1)c1ncn(CCC3=CCCCC3)c(=O)c1n2C 76.8%
c1ccc(Nc2nc(-c3ccncc3)cs2)nc1 98.6%
COc1ccc(S(=O)(=O)Nc2ccc(S(=O)(=O)N3CCCCC3)cc2)cc1OC 52.3%
CCCCOC(=O)c1[nH]c(C)c(C(=O)OC)c1C 81.6%
Cc1nnsc1S(=O)(=O)Cc1ccccc1Cl 56.2%
COc1cccc(C(=O)c2cc3ccc(O)cc3oc2=O)c1 83.3%
CCOC(=O)C1=C(CNC2CCCCC2)NC(=O)NC1c1cc(C)ccc1C (configuration not stated) 97.1%
CCCn1c(SCC(=O)N2CCc3ccccc32)nnc1-c1ccncc1 83.8%
COc1ccc2[nH]c(=O)c(CN(Cc3nnnn3CCc3ccccc3)CC3CCCO3)cc2c1 (configuration not stated) 77.7%
O=c1onc(-c2cccs2)n1Cc1ccccc1 79.9%
COC(=O)c1ccc(C2C3=C(Nc4nnnn42)c2ccccc2OC3)cc1 (configuration not stated) 98.9%
COCn1c(COc2ccccc2)nc2ccccc21 51.4%
COc1ccccc1NC(=O)CSc1nnc(Cc2cccn2C)n1-c1ccc(F)cc1 66.3%
O=C(CN1CCN(c2nc(-c3ccccc3)cs2)CC1)NCc1ccc2c(c1)OCO2 91.6%
O=S(=O)(Nc1ccc2nc(-c3ccco3)[nH]c2c1)c1ccccc1 92.4%
CCOc1ccccc1NC(=O)CCN1CCN(S(=O)(=O)c2ccc(OC)cc2)CC1 68.5%
COc1ccccc1OCc1nc2ccccc2s1 97.6%
Cc1cc2cc(CNC(=O)c3cccs3)ccc2[nH]1 86.8%

inhibition, inactive:
O=C(CC1Oc2ccccc2NC1=O)NCCCN1CCN(Cc2ccccc2)CC1 (configuration not stated) -1.2%
CC(C)NC(=O)CCCn1c(=S)[nH]c2cc3c(cc2c1=O)OCO3 -9.6%
COc1ccc(/C=C2/S/C(=N/N=C3\CC4CCC3(C)C4(C)C)NC2=O)cc1 (configuration not stated) -9.6%
CC(=O)Oc1ccc(C(=O)Nc2nccs2)cc1 16.7%
Cc1oc(-c2ccccc2F)nc1CS(=O)(=O)CC(=O)NCCCN(C)C1CCCCC1 -10.6%
O=C(C(c1ccccc1)c1ccccc1)N1CCN(CC(O)COc2ccccc2)CC1 (configuration not stated) 41.9%
CC(Cc1cccs1)NC(=O)NC1CCCCC1 (configuration not stated) 21%
CCCCn1c(CN2CCN(CCO)CC2)nc2ccccc21 20.4%
CCOC(=O)C1CCCN(C(=O)CN(c2ccc(OC)cc2)S(=O)(=O)c2c(C)noc2C)C1 (configuration not stated) 12.3%
N#C/C=C1\Sc2ccccc2C(=O)N1CC(=O)N1CCN(S(=O)(=O)c2ccccc2)CC1 -22.8%
CS(=O)(=O)N(Cc1ccc(Cl)cc1)c1ccc(C(=O)NCCSCc2ccco2)cc1 -3.9%
O=c1c2cc3c(=O)n(CC4CCCO4)c(=O)c3cc2c(=O)n1CC1CCCO1 (configuration not stated) 0.8%
COc1ccccc1Nc1ncc(C(C)=O)c(C)n1 1.3%
CCOc1c2ccc(C(=O)NCc3ccc4c(c3)OCO4)cc2nn1C 31.5%
CC(=O)NC(C(=O)NCC(N)=O)C(C)C (configuration not stated) (Ac-[ξV]-Gly-NH2) -4%
CC1CN(C2CCCCC2)c2nc3c(c(=O)n(C)c(=O)n3C)n2C1 (configuration not stated) 29.5%
CN1CCN(c2cc(=O)n(-c3ccc(Cl)cc3)c(=O)[nH]2)CC1 -16.7%
O=C(CSc1nnc(-c2ccccc2)o1)N1CCOCC1 -12.3%
O=C(c1ccc(CN2CCOCC2)cc1)N1CCN(c2ccccc2F)CC1 9.5%
Cc1cc(C)n2nc(C(=O)Oc3ccc4c(c3)OCO4)nc2n1 -10.7%
CCc1cc(Br)ccc1NC(=O)C1CCCO1 (configuration not stated) 30.5%
O=c1oc2c(Cl)cc(Cl)cc2cc1-c1nnc(Nc2ccccc2F)s1 -3.7%
O=C(Nc1nnc(SCc2ccc(Cl)cc2Cl)s1)C1COc2ccccc2O1 (configuration not stated) 38.1%
O=C(Cc1c(O)c2ccccc2[nH]c1=O)NCc1ccccc1 4.1%
CCN(CC)P(=O)(C(NC(=O)OC)C(F)(F)C(F)(F)C(F)(F)C(F)F)N(CC)CC (configuration not stated) 10%
CCOC(=O)NCc1ccc2c(c1)OCO2 48.5%
CC(C)(C)Cc1nnc(NC(=O)c2cc(-c3ccccc3)nc3ccccc23)s1 11.9%
O=C(CN1CCOCC1)Nc1ccc(NC(=O)CN2CCOCC2)c(Cl)c1 -2.2%
Cn1nnnc1SCc1cc(=O)[nH]c2ccccc12 2.9%
CC(=O)Oc1ccc(C)cc1N1C(=O)c2ccc(C(=O)O)cc2C1=O -15.2%
COc1ccc(NC(=O)CSc2nnc(-c3cccs3)n2Cc2ccco2)cc1OC 35.6%
Cc1ccc(OC(=O)c2cc3ccccc3o2)cc1 -12.8%
CC(C)(C)n1nnc(CCc2nnn(C(C)(C)C)n2)n1 34.7%
CCOc1ccccc1C(=O)NCc1ccco1 14.6%
CC(=O)Oc1cccc(N2C(=O)CC(Nc3ccc(N4CCOCC4)cc3)C2=O)c1 (configuration not stated) 18.5%
CC(C)C(C)NC(=O)COc1ncnc2ccccc12 (configuration not stated) 34.6%
CCOc1cc(/C=N/n2cnnc2)c(Br)cc1O 5.4%
O=CN1CCN(C2CC(=O)N(c3ccc4c(c3)OCO4)C2=O)CC1 (configuration not stated) -12%
CCn1c(COc2cccc(OC)c2)nnc1SCC(=O)N1CCOCC1 9.6%
CCCNS(=O)(=O)c1ccc2c(c1)CCCN2C(C)=O 0.6%
COc1ccc(C(C)=O)cc1CN1C(=O)NC2(CCCCC2C)C1=O (configuration not stated) 33.8%
COc1ccc(C2=NOC(C(=O)NCc3ccco3)C2)cc1OC (configuration not stated) -4.7%
Cc1cc(C)c(C#N)c(SCc2[nH]nc3c2C(c2ccccc2)C(C#N)=C(N)O3)n1 (configuration not stated) -13.6%
Cc1ccc2oc(=O)c3cnn(CC(=O)N(Cc4ccco4)C4CCCCC4)c3c2c1 7.4%
CCOC(=O)c1nnn(-c2nc(OC)nc(N(C)C)n2)c1-c1ccccc1 27.7%
Cn1c2c(c(=O)n(C)c1=O)C(c1ccc(O)cc1)Nc1ccccc1O2 (configuration not stated) 2%
Cn1c(CO)cnc1SCc1ccccc1 39.7%
COCCNc1nc(-n2nc(C)cc2C)nc2sc3c(c12)CCCC3 -16.1%
COC(=O)CSc1nnc(-c2cccnc2)o1 7.2%
CCN(CC)c1ccc2cc(C(=O)O)c(=O)oc2c1 -13.2%
O=C(CN1CCOCC1)Nc1c2c(nc3c1CCC3)CCC2 -3%
C=CCn1c(C(C)NC(=O)CC)nc2ccccc21 (configuration not stated) -3.9%
CCC(=O)Nc1nc(OC)cc(OC)n1 2.1%
O=C1c2cccc3cc(Br)cc(c23)C(=O)N1Nc1ccccc1 29.2%
Cc1cc(NC(=O)c2cccc(N3C(=O)CCC3=O)c2)no1 3%
Cc1ccc(C)c(S(=O)(=O)N2CC(=O)Nc3ccccc32)c1 32.8%
Cc1ccc(-n2c(SCC(=O)Nc3ccc4c(c3)OCO4)nnc2-c2ccoc2C)cc1 -13%
CC1(C)Cc2ccccc2-c2nc(CN3CCOCC3)[nH]c(=O)c21 9.2%
Cc1ccc(-c2ccnc3nc(Sc4ncc(C(F)(F)F)cc4Cl)nn23)cc1 0%
COCCNC(=O)C(c1ccc(C)o1)N(Cc1cccs1)C(=O)c1snc(C(N)=O)c1N (configuration not stated) 2.1%
CCOC(=O)CSC1=C(C#N)C(c2sccc2C)CC(=O)N1 (configuration not stated) 22.9%
Cc1cc(NC(=O)Nc2ccccc2)n(-c2ccccc2)n1 29.8%
COc1cc(C2C(C(=O)Nc3ccccc3OC)=C(C)Nc3ncnn32)ccc1O (configuration not stated) -5%
CCCOc1ccc(NC(=O)C2CCCNC2=O)cc1 (configuration not stated) 3.9%
CCCc1nc(N)nc2c1C(=O)CC(C)(C)C2 7.6%
COc1ccc(N2CCN(C(=O)CSc3nc4cc(OC)c(OC)cc4cc3C#N)CC2)cc1 37.5%
Brc1ccc(C2=CC(c3ccco3)n3ncnc3N2)cc1 (configuration not stated) 33%
CC(=O)Nc1ccc(S(=O)(=O)N2CCC(N(C)CCC(C)C)CC2)cc1 2.5%
COc1ccccc1NC(=O)CC(NCCN(C)C)C(=O)O (configuration not stated) -1.5%
Cc1nc(Cl)c2oc3ccccc3c2n1 49.8%
O=C(Cc1ccc(-n2c(=O)[nH]c3ccccc3c2=O)cc1)N1CCN(c2cccc(Cl)c2)CC1 40.3%
Cn1c(C(=O)NCCCN2CCN(c3cccc(Cl)c3)CC2)cc2c(=O)n(C)c3ccccc3c21 18%
N/C(Cc1ccc([N+](=O)[O-])cc1)=N\OC(=O)COc1ccc2ccccc2c1 4.3%
COCCCNC(=O)C1CC(=O)N(c2ccc(C)cc2)C1 (configuration not stated) 5.7%
Cn1nnnc1SCC(=O)N1CCN(Cc2ccccc2)CC1 38.9%
COC(=O)[C@H](C)NC(=O)Nc1ccc(OC(F)(F)F)cc1 9.5%
CS(=O)(=O)N1CCN(c2cccc(Cl)n2)CC1 46.3%
